The source of these data is PubChem BioAssay AID651610 (Broad Institute, 2012).

By inhibition is commonly meant the change of the read-out against control, counted positive when it falls.

Among all 360,000 compounds or so, about 3,900 (1.1%) were called active. The list comes from a sample in which actives are over-represented; it also holds similar structures and randomly drawn compounds. Unmarked numbers belong to inactive results.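 How the source made its calls: active means mean replicate inhibition score of at least 50 and every replicate individually at or above 50; inconclusive means only one of the two criteria met; inactive means mean below 50 and not all replicates reaching 50.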

The nature of this assay: blockers of JRFL envelope-mediated fusion – HeLa-JRFL effector, CEM21 target cells, luciferase, primary screen (AID 651610).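 Further: 0% = plate neutral controls and 100% = maraviroc near 300 nM.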 Particulars: HeLa-JRFL Env/CEM21 cell fusion, stronger effect = higher value; at 16.7 µM unless noted.
For the compound `CCCCn1nc(C(=O)Nc2ccc(S(=O)(=O)Nc3ncccn3)cc2)c2ccccc2c1=O`, the inhibition was 3.69% [at 12.3 µM]. Consider `COc1ccccc1S(=O)(=O)Nc1ccc2c(c1)C(=O)N(C)C[C@@H](OC)[C@@H](C)CN[C@@H](C)CO2`, for which the inhibition was 61.2% (active). Turning to `Cc1ccccc1S(=O)(=O)N[C@H]1CC[C@@H](CCn2cc(Cc3ccccc3)nn2)O[C@H]1CO`, the inhibition is 0.428%. As for `C[C@@H]1CN([C@H](C)CO)C(=O)c2c(c3ccccc3n2C)-c2ccccc2CO[C@H]1CN(C)S(=O)(=O)c1ccccc1F`, the figure is 6.3%; as for `CO[C@H]1CN(C)C(=O)c2cc(NC(=O)NC(C)C)ccc2OC[C@@H](C)NC[C@@H]1C`, -14%. As for `C[C@@H]1CN([C@@H](C)CO)C(=O)c2cc(NC(=O)Nc3cccc4ccccc34)ccc2O[C@@H]1CN(C)C(=O)Nc1cccc2ccccc12`, the figure is 7.37%; as for `C[C@@H]1CN([C@H](C)CO)C(=O)c2cccc(NC(=O)Nc3cccc4ccccc34)c2O[C@@H]1CN(C)Cc1ccccc1`, -16.3%. With `CCN1C(=O)[C@H]2[C@@H](c3ccc(C)cc3)N3C(=O)N(c4cccc(Br)c4)C(=O)[C@@]3(CC)[C@H]2C1=O`, the inhibition is 82.7% [at 12.3 µM] (active). As for `COCC(=O)N1C[C@@H](C)[C@H](OC)CN(C)C(=O)c2ccc(NC(=O)c3ccc(OC)cc3)cc2OC[C@@H]1C`, the inhibition is 58.2% (active). On to `C[C@@H]1CN([C@@H](C)CO)S(=O)(=O)c2ccc(C#CC3(O)CCCC3)cc2O[C@H]1CN(C)C(=O)c1ccncc1`, for which the inhibition was -22.7%.

Take `Cc1ccc(S(=O)(=O)N(C)C[C@H]2Oc3ccc(NS(C)(=O)=O)cc3CC(=O)N([C@@H](C)CO)C[C@H]2C)cc1`: the inhibition was -22.8%. As to `C[C@@H]1CCCCO[C@H](CN(C)C)[C@H](C)CN([C@@H](C)CO)C(=O)c2cc(NS(=O)(=O)c3cn(C)cn3)ccc2O1`, the inhibition is 57.7% (active). As for `C[C@H](CO)N1C[C@H](C)[C@H](CN(C)S(=O)(=O)c2ccc(F)cc2)Oc2ncc(-c3ccc(F)cc3)cc2C1=O`, the figure is 24.9%; as for `CN(C)CCCNC(=O)C[C@@H]1C=C[C@H](NC(=O)Cc2cccnc2)[C@H](CO)O1`, 12.3%. Take `C[C@@H]1CN([C@@H](C)CO)C(=O)c2cc(NS(C)(=O)=O)ccc2O[C@@H](C)CCCCO[C@@H]1CN(C)S(=O)(=O)c1cn(C)cn1`: the inhibition is -12%. `CNC(=O)C[C@@H]1CC[C@@H]2[C@H](COc3ccc(NC(=O)c4cccs4)cc3C(=O)N2C)O1`: the inhibition was 0.696%. On to `C[C@H](NC(=O)C[C@@H]1CC[C@H](NC(=O)CN2CCOCC2)[C@H](CO)O1)c1ccccc1`, for which the inhibition was -13.9%. As for `C[C@@H]1CCCCO[C@H](CN(C)S(=O)(=O)c2cccs2)[C@H](C)CN([C@H](C)CO)C(=O)c2cc(NC(=O)c3ccccc3)ccc2O1`, the figure is 21.5%; as for `CNC(=O)C[C@@H]1CC[C@H]2[C@H](COc3ccc(NC(=O)c4cccc(OC)c4)cc3C(=O)N2C)O1`, -18.7%; as for `COc1cccc(S(=O)(=O)N[C@H]2CC[C@@H](CCN)O[C@H]2CO)c1`, -38.7%. Take `CO[C@H]1CN(C)C(=O)c2cc(NC(=O)C3CC3)ccc2OC[C@@H](C)N(CCc2ccccc2)C[C@H]1C`: the inhibition is -0.128%. For `CO[C@@H]1CN(C)C(=O)c2cc(NS(=O)(=O)c3cccc(Cl)c3)ccc2OC[C@@H](C)NC[C@@H]1C`, the inhibition is 0.008%. Regarding `C[C@@H]1CN([C@@H](C)CO)C(=O)c2cc(-c3cncnc3)cnc2O[C@@H]1CN(C)Cc1ccncc1`, the inhibition was 1.5%.

In the case of `COc1ccccc1-c1ccc2c(c1)O[C@@H](CN(C)C(=O)Nc1ccccc1)[C@H](C)CN([C@@H](C)CO)S2(=O)=O`, the inhibition is -37.6%. Regarding `CN(C)C(=O)C[C@H]1C[C@H]2c3cc(NC(=O)Nc4ccccc4F)ccc3O[C@H]2[C@@H](CO)O1`, the inhibition is 1.88%. Regarding `C[C@@H]1CCCCO[C@@H](CN(C)Cc2ccc(C(=O)O)cc2)[C@@H](C)CN([C@@H](C)CO)C(=O)c2cc(NC(=O)Nc3ccc(C(F)(F)F)cc3)ccc2O1`, the inhibition is -4.94%. Take `C[C@@H]1CN([C@@H](C)CO)C(=O)c2cc(N(C)C)ccc2O[C@H]1CN(C)Cc1ccc(C(F)(F)F)cc1`: the inhibition is 14.9%. `C[C@H]1CN([C@@H](C)CO)C(=O)c2cc(-c3cccc(C(=O)N(C)C)c3)cnc2O[C@H]1CN(C)S(=O)(=O)c1ccccc1`: the inhibition was -10.1%. The figure for `C[C@H](CO)N1C[C@H](C)[C@H](CN(C)S(C)(=O)=O)Oc2ncc(C3=CCCCC3)cc2C1=O` is 10.5%.

As to `COc1ccc(NC(=O)Nc2ccc3c(c2)C(=O)N([C@H](C)CO)C[C@H](C)[C@H](CN(C)Cc2ccncc2)OCCCC[C@H](C)O3)cc1`, the inhibition was 58.1% (active). `COc1ccc2c3c(n(C)c2c1)[C@@H](CO)N(C(=O)Nc1cccc(F)c1)CC31CCN(Cc2nccs2)CC1`: the inhibition was 23.1%.

Turning to `Cc1ccc(S(=O)(=O)N(C)C[C@@H]2Oc3ncc(-c4cc5ccccc5o4)cc3C(=O)N([C@H](C)CO)C[C@@H]2C)cc1`, the inhibition is 73% (active). Consider `CN(C)C(=O)c1cccc(-c2ccc3n(c2=O)C[C@H]2N[C@@H]3[C@@H](C(=O)NC3CCC3)[C@@H]2CO)c1`, for which the inhibition was 4.81%.

Regarding `C[C@@H]1CCCCO[C@H](CN(C)C(=O)Nc2ccccc2)[C@H](C)CN([C@@H](C)CO)C(=O)c2cc(N(C)C)ccc2O1`, the inhibition was -23.9%. With `CNC[C@H]1Oc2c(NC(=O)Nc3cccc4ccccc34)cccc2C(=O)N([C@H](C)CO)C[C@H]1C`, the inhibition is 56.8% (active). As for `Cc1ccc(S(=O)(=O)Nc2cccc3c2O[C@H](CN(C)S(=O)(=O)c2cn(C)cn2)[C@H](C)CN([C@H](C)CO)C3=O)cc1`, the inhibition was -8.23%. Consider `C[C@@H]1CN([C@@H](C)CO)C(=O)Cc2cc(NC(=O)Nc3ccccc3)ccc2O[C@@H]1CN(C)S(=O)(=O)c1ccc(F)cc1`, for which the inhibition was 56.4% (active). For the compound `COCC#Cc1cnc2c(c1)C(=O)N([C@@H](C)CO)C[C@@H](C)[C@@H](CN(C)C(=O)Nc1ccccc1OC)O2`, the inhibition is 2.09%.

As for `Cc1ccc(S(=O)(=O)Nc2ccc3c(c2)C(=O)N([C@@H](C)CO)C[C@@H](C)[C@@H](CN(C)Cc2ccc(C(F)(F)F)cc2)OCCCC[C@@H](C)O3)cc1`, the inhibition is 79.2% (active).

Turning to `CN(C)CC(=O)Nc1ccc2c(c1)[C@H]1C[C@@H](CC(=O)NCc3ccc(-c4ccccc4)cc3)O[C@H](CO)[C@H]1O2`, the inhibition is 19.8%. As for `C/C=C/c1cnc2c(c1)C(=O)N([C@H](C)CO)C[C@H](C)[C@@H](CN(C)C(=O)Nc1ccc(C(F)(F)F)cc1)O2`, the figure is 0.996%; as for `O=C(NCC[C@H]1CC[C@@H](NC(=O)C2CCCCC2)[C@@H](CO)O1)c1ccc(F)cc1`, -1.25%; as for `C[C@H]1CN([C@@H](C)CO)C(=O)Cc2cc(NC(=O)C3CC3)ccc2O[C@@H]1CN(C)S(=O)(=O)c1cccs1`, -4.09%. With `C[C@@H](O)C#Cc1cnc2c(c1)C(=O)N([C@@H](C)CO)C[C@H](C)[C@H](CN(C)C(=O)c1ccccc1F)O2`, the inhibition is 5.54%. The figure for `C[C@@H]1CCCCO[C@@H](CN(C)C(=O)C2CCCCC2)[C@H](C)CN([C@H](C)CO)C(=O)c2cc(NC(=O)Cc3ccccc3)ccc2O1` is -36.4%.
